Laboratory results reported in PubChem BioAssay (NCI).
About 83,000 compounds went through this panel and 20% of them were active in at least one assay; those are over-represented in the sample as a whole.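 How to read the values: 0–100, growth inhibition (40 = 60% inhibited); 0, no net growth; -100 to 0, cell death (-40 = 40% of starting cells died; -100 = all dead).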 The source made the active and inactive calls. How the source made its calls: active means growth percent below 10; inactive means the rest.

These compounds were tested on MDA-MB-435 melanoma (assay: NCI-60 one-dose screen, 48 h (100 = growth as untreated, 0 = no growth, -100 = all killed)). Conditions: 10 µM.
COc1ccc(/C(C#N)=C/c2ccccc2OC)cc1 was tested, and the growth was -19.4% (active).
In the case of COc1ccc(Cc2cnc(N)nc2N)cc1OC, the growth is reported as 107% (inactive).
With Cc1cc(CC(C)CC(C)(C)C)n(O)c(=O)c1 (stereo not drawn) (tested in a mixture with another compound) the growth was 22.2% (inactive).

These compounds were tested on SW-620 colon in the same assay as above. Conditions: 10 µM.
With O=C(O)c1ccc(-n2cc(CNc3ccc(Cl)cc3)c(-c3ccccc3)n2)cc1 the growth was 92.6% (inactive).
In the case of Cc1ccc(C(=O)C2C(=O)C3CCC2C3)cc1 (stereo not drawn), the growth is reported as 104% (inactive).
For COc1cc2c(Nc3ccc(S(N)(=O)=O)cc3)ncnc2c(OC)c1OC, the growth was 95.7% (inactive).
CN1CCN(CC(=O)Nc2cccc(-n3cc(-c4ccncc4)c(-c4ccc(Cl)c(O)c4)n3)c2)CC1 was tested, and the growth was 20.8% (inactive).
For O=[N+]([O-])c1cccc(/C=N/NC(=S)NC23CC4CC(CC(C4)C2)C3)c1, the growth was 88.5% (inactive).
With CN1CCN(c2cc3c(cc2F)c(=O)c(C(=O)O)cn3-c2ccc(F)cc2)CC1 the growth was 98% (inactive).
For O=C(CN1CCN(C(=O)c2ccccc2)CC1)Nc1ccccc1SCc1ccccc1, the growth was 98.5% (inactive).
Clc1ccc2c(c1)C(N1CCNCC1)=Nc1ccccc1O2 was tested, and the growth was 67% (inactive).
For CCOC(=O)c1cc(C(=O)c2cc(OC)c(OC)c(OC)c2)n2ncc3ccccc3c12, the growth was 35.8% (inactive).
In the case of CC(=O)C1CCC2C3CC=C4CC(SC(=N)N)CCC4(C)C3CCC12C (stereo not drawn), the growth is reported as -75.2% (active).
In the case of COc1cc2c(Nc3ccc(-c4ccc(N)cc4)cc3)ncnc2c(OC)c1OC, the growth is reported as 14.4% (inactive).
With C#C[C@]1(O)CCC2C3CCc4cc(OC5CCCC5)ccc4C3CC[C@@]21C (stereo partly drawn) the growth was 53.4% (inactive).
Cc1cc(SC#N)cc(C(C)(C)C)c1O was tested, and the growth was 120% (inactive).
For Cc1cc(CCNC=O)c(C)c2c1sc1ccccc12, the growth was 102% (inactive).
CO[C@H]1CC(O[C@@H]2/C(C)=C/C[C@@H]3C[C@@H](C[C@]4(C=C[C@H](C)[C@@H](C5CCCCC5)O4)O3)OC(=O)[C@@H]3C=C(C)[C@@H](O)[C@H]4OC/C(=C\C=C\[C@@H]2C)[C@]43O)O[C@@H](C)C1O[C@H]1C[C@H](OC)[C@@H](O)[C@H](C)O1 (stereo partly drawn) was tested, and the growth was -92.7% (active).
In the case of CCN(CC)c1ccc(/C=C2\SC(=O)C(Nc3nnc(-c4cccnc4SCc4ccccc4)o3)C2=O)cc1 (stereo not drawn), the growth is reported as 22.7% (inactive).
O=C(N/N=C/c1ccc([N+](=O)[O-])cc1)c1ccccc1Nc1cccc(C(F)(F)F)c1 was tested, and the growth was 102% (inactive).
With CC(=O)[C@H]1CC[C@]2(C)[C@@H]1CC[C@@H]1[C@@]3(C)CC(CCC#N)(CCC#N)C(=O)C(C)(C)[C@@H]3CC[C@]12C the growth was 88.8% (inactive).
Cc1cc(CSc2ccccc2C(=O)N2CC=C(c3ccccc3)CC2)on1 was tested, and the growth was 97.6% (inactive).
N#Cc1ccc(C(=O)CSc2nccc(Nc3ccc(C(=O)O)cc3)n2)cc1 was tested, and the growth was 104% (inactive).
For COc1ccc2nc3cc(Cl)ccc3c(Nc3cc(CN4CCCC4)c(O)c(CN4CCCC4)c3)c2n1, the growth was 7.17% (active).
In the case of O=C(N/N=C/c1ccc(Cl)cc1)c1ccc(Cc2n[nH]c(=O)c3cccnc23)cc1, the growth is reported as 113% (inactive).
With O=S(=O)(Oc1ccc(-c2ccc3sccc3c2)cc1)c1ccc(F)cc1 the growth was 93.5% (inactive).
CNC(=O)c1c(I)c(NC(C)=O)c(I)c(C(=O)O)c1I was tested, and the growth was 102% (inactive).
With C/C(=N\O)c1ccc(NC(=O)CSc2nnc(-c3ccccc3)n2-c2ccccc2)cc1 the growth was 83.1% (inactive).
In the case of COc1ccc(/C=C2/SC(=S)NC2=O)c(OC)c1OC, the growth is reported as 93.9% (inactive).
For C[C@]12CC[C@@H]3c4ccc(O)cc4CC[C@H]3[C@@H]1CC[C@@H]2NS(=O)(=O)c1ccc(C(F)(F)F)cc1, the growth was 69.7% (inactive).
For NS(=O)(=O)c1ccc(Br)cc1, the growth was 112% (inactive).
With CNS(=O)(=O)Oc1ccc(-c2ccc3occc3c2)cc1 the growth was 102% (inactive).
COc1cc(-c2nn(-c3cccc(NC(=O)CCN4CCN(c5ccccc5)CC4)c3)cc2-c2ccncc2)ccc1Cl was tested, and the growth was 24.5% (inactive).
With CCN(CC)CC(=O)N(CC)c1ccc(C)c(Cl)c1 the growth was 97.3% (inactive).
In the case of Cc1cccc(N=Cc2ccccc2O)c1C, the growth is reported as 112% (inactive).
In the case of CCCCC1(O)CCCCC1, the growth is reported as 102% (inactive).
For COc1ccc(/C=C2\CCCC3=C2N=C2SC(C)=CN2C3c2ccc(OC)cc2)cc1 (stereo not drawn), the growth was 99.6% (inactive).
For c1ccc(CSc2ncccc2-c2nnc(SCCN3CCOCC3)o2)cc1, the growth was 107% (inactive).
